Source: PubChem (The Scripps Research Institute Molecular Screening Center)
An excerpt weighted towards active compounds, which were near 2.3% of everything screened.
ZTA counter: counter-screen for EBNA-1 inhibitors: inhibitors of Epstein-Barr virus ZTA; ZTA-DNA binding, fluorescence polarization; 320,000 tested, 0.15% active; inhibition, % at 11 µM; P03206; in the data active = inhibition above about 33%
Target sequence (P03206 whole entry, looked up): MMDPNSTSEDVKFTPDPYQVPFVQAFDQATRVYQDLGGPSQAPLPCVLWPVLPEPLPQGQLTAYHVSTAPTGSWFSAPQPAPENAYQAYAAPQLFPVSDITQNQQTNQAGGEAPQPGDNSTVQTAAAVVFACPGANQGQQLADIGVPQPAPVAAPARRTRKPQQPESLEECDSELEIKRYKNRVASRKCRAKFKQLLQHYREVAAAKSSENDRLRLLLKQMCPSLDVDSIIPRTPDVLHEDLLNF
PP1 counter: PP1-alpha phosphatase inhibitors, primary screen, counter-screen for PP5 inhibitor project, biochemical, fluorescence, OMFP substrate, single point. Serine/threonine-protein phosphatase PP1-alpha catalytic subunit (Homo sapiens), P62136. purified PP1alpha. inhibition, % at 6.7 µM. 320,000 tested, 0.9% active;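 active = inhibition above the mean inhibition of all tested compounds plus 3 SD, computed separately for each screening campaign, cut at about 15% in these data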
Target sequence (P62136 whole entry, looked up): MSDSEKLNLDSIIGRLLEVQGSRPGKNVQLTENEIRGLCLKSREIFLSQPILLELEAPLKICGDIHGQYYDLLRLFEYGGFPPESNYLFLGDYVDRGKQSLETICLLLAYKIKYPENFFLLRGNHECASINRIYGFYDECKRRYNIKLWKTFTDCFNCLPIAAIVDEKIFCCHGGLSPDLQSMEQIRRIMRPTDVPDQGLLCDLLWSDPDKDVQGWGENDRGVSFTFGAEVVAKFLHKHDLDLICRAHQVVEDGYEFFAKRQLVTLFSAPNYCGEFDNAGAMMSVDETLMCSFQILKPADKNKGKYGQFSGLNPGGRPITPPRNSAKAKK
EBNA-1 inhibitor: EBNA-1 DNA-binding inhibitors, primary screen, biochemical, fluorescence polarization; inhibition, % at 14.8 µM; 300,000 tested, 0.34% active; in the data active = inhibition above about 28%
PP5 inh: PP5 phosphatase inhibitors, primary screen, biochemical, fluorescence; Serine/threonine-protein phosphatase 5 (Homo sapiens), P53041; purified PP5c, OMFP substrate fluorescence; inhibition, % at 6.7 µM; 320,000 tested, 0.18% active;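 active = inhibition above the campaign's mean inhibition across all tested compounds plus 3 SD, cut at about 9.5% in these data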
MsrA act: bovine MsrA enzyme activators, primary screen, biochemical, absorbance, HTS; Methionine sulfoxide reductase A (Bos taurus); purified bovine MsrA, absorbance read-out; activation, % at 10.6 µM; 360,000 tested, 0.3% active; AID 602163, 2012; in the data active = activation above about 7.5%
MsrA inhibitor: bovine MsrA enzyme inhibitors, primary screen, biochemical, absorbance, HTS; Methionine sulfoxide reductase A (Bos taurus); purified bovine MsrA, absorbance read-out; inhibition, % at 15.5 µM; 360,000 tested, 0.75% active; AID 651718, 2012; in the data active = inhibition above about 4.5%
PP1 inh confirm: PP1 phosphatase inhibitors, confirmation, biochemical, fluorescence, OMFP substrate, triplicate; 1,900 tested, 52% active; shares compounds with PP1 counter; inhibition, % at 6.7 µM; purified PP1alpha;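 active = mean PP1 inhibition above a set limit taken from the earlier primary screen, cut at about 15% in these data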
PP5 counter: PP5 phosphatase inhibition by PP1 hits, confirmation, counter-screen for PP1 inhibitor project, biochemical, fluorescence, triplicate; shares compounds with PP1 counter; purified PP5c, OMFP fluorescence; inhibition, % at 6.7 µM; 1,900 tested, 4% active; AID 2360, 2010;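 active = mean PP5 inhibition over triplicate wells above about 9.5% taken from the earlier PP1 screen, limit read from the data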
Each line names hits and unclear results; the compound was inactive in the other large screens (follow-up assays come after a bar, where shown).

O=C(Nc1cccnc1)c1ccc(Cl)c(S(=O)(=O)N2CCCC2)c1	PP1 counter 38 | PP1 inh confirm inactive | PP5 counter inactive
CN1CCN(c2ccc(-c3cccc(NC(=O)COc4ccc(Cl)cc4)c3)nn2)CC1	none
O=C(N/N=C/c1sc(N2CCOCC2)nc1-c1ccccc1)c1ccccc1F	none (no result: MsrA act, MsrA inhibitor)
Cc1ccc(-n2c(O)c(/C=N/Nc3ccc(S(=O)(=O)N4CCOCC4)cc3[N+](=O)[O-])c3ccccc3c2=O)c(C)c1	PP1 counter 17.6 | PP1 inh confirm 17.6 | PP5 counter inactive
Cc1cc(NS(=O)(=O)c2ccc(NC(=O)c3ccc(Cl)nc3)cc2)nc(C)n1	none (no result: ZTA counter, PP1 counter, EBNA-1 inhibitor, PP5 inh)
Cc1sc2nc(CN3CCCC3)nc(N3CCN(S(=O)(=O)c4cccc(F)c4)CC3)c2c1C	PP1 counter 18.6 (no result: EBNA-1 inhibitor) | PP1 inh confirm inactive | PP5 counter inactive
CCCCC(=O)NC(c1ccc(N(CC)CC)cc1)c1ccc2cccnc2c1O (stereo unspecified)	PP1 counter 35.5 | PP1 inh confirm 24.0 | PP5 counter inactive
COc1ccccc1CNC(=O)C(NS(=O)(=O)c1ccc2c(c1)oc(=O)n2C)C(C)C (stereo unspecified)	PP1 counter 26.6 | PP1 inh confirm inactive | PP5 counter inactive
CCOC(=O)C1=C(O)C(=O)NC(c2ccccc2)=C(OC2CCCCC2)C1	PP1 counter 23.6 | PP1 inh confirm 31.0 | PP5 counter inactive
Cc1cccc(N2CC(C(=O)Nc3nnc(SCC(=O)Nc4cc(C)on4)s3)CC2=O)c1 (stereo unspecified)	PP1 counter 27 | PP1 inh confirm 27 | PP5 counter inactive
O=C(N/N=C/c1cc([N+](=O)[O-])ccc1O)NC12CC3CC(CC(C3)C1)C2	PP1 counter 19.7 | PP1 inh confirm 17.1 | PP5 counter inactive
CC(/C=C/c1ccc2c(c1)OCO2)=N\NC(=O)c1ccccc1	none
Cc1ccc(CNC(=O)c2ccc(N3CCC4(CC3)CC(c3cccc(Br)c3)=NO4)c(NC(=O)c3c(Cl)cccc3Cl)c2)cc1	PP1 counter 21 | PP1 inh confirm inactive | PP5 counter inactive
CCCCCCCC/C=C\CCCCCCCC(=O)NCCc1ccc(O)c(O)c1	PP1 counter 16.4, PP5 inh 14.6 | PP1 inh confirm inactive | PP5 counter inactive
Cc1nn(C)cc1CN(C)C(=O)CCc1nnc(CCC2CCCCC2)o1	none
COc1cccc(NC(=O)Cn2nnc(C(=O)Nc3cc(Cl)ccc3OC)c2N)c1	PP1 counter 18.1 | PP1 inh confirm 19.5 | PP5 counter inactive
COc1ccc(NS(=O)(=O)c2ccc(O)c(NC(=O)c3ccc(S(=O)(=O)N4CCCC4)cc3)c2)cc1	none
Cc1cccc(N(C(=O)c2snc(C(N)=O)c2N)C(C(=O)NCC2CCCO2)c2ccc3ncccc3c2)c1 (stereo unspecified)	none
Cc1ccc2nc(Nc3ccccc3)c(/C=N/O)c(=O)n2c1	none
CCN1C(=O)/C(=C/N(C)c2ccccc2)OC1=S	none
COc1ccc(C(=O)Nc2cccc(/C=C(\CCC(=O)O)c3nc4ccccc4s3)c2)cc1	PP1 counter 22.5 | PP1 inh confirm inactive | PP5 counter inactive
C1CCC(c2nn3c(-c4n[nH]c5c4CCC5)nnc3s2)CC1	none
CCOC(=O)N1CCN(C2=C(NS(=O)(=O)c3ccc(NC(C)=O)cc3)C(=O)c3ccccc3C2=O)CC1	none
C=C(C)C(=O)Nc1cccc(C2=NOC3(C2)C[C@@H](C(N)=O)N(C(=O)C2(C)CC2)C3)c1 (stereo partly specified)	PP1 counter 23 | PP1 inh confirm inactive | PP5 counter inactive
Cc1ccc(S(=O)(=O)N(C)C)cc1NC(=O)Cn1c(CN2CCOCC2)nc2ccccc2c1=O	none
NC(=O)[C@H]1CC2(CC(c3cccc(NC(=O)CC(c4ccccc4)c4ccccc4)c3)=NO2)CN1C(=O)c1ccccc1C(=O)c1ccccc1 (stereo partly specified)	PP1 counter 19 | PP1 inh confirm inactive | PP5 counter inactive
COc1ccc(NCc2nnc(SCC(=O)Nc3nc(-c4ccccc4)cs3)n2-c2ccccc2)cc1	PP1 counter 31.8 | PP1 inh confirm 26.5 | PP5 counter inactive
Cc1cccc(C)c1Nc1nnc(SCC(=O)Nc2cc(S(=O)(=O)N3CCCCC3)ccc2Cl)s1	PP1 counter 24 | PP1 inh confirm 21 | PP5 counter inactive
CCCCCCN1C=CC=C/C1=C\C=C(C#N)C#N	none
CC(C)NC(=O)CCCc1c[nH]c2ccccc12	none
CC1=NOC(=O)/C1=C\c1ccc(-c2cccc(Cl)c2)o1	none (no result: MsrA inhibitor)
Cc1cc(C)c2sc(NNC(=O)c3ccc(S(=O)(=O)N4CCc5ccccc5C4)cc3)nc2c1	PP1 counter 24 | PP1 inh confirm 37 | PP5 counter inactive
CC(C)N(C(=O)N1CCN(c2ccnc3cc(Cl)ccc23)CC1)C(C)C	none (no result: ZTA counter, PP1 counter, EBNA-1 inhibitor, PP5 inh)
O=c1c2sccc2n(Cc2cccc(F)c2)c(=O)n1-c1ccc(F)cc1	none
COc1ccc(/C=N/Nc2cc(C)nc3ccc(Br)cc23)cc1	PP1 counter 22.1 | PP1 inh confirm inactive | PP5 counter inactive
COC(=O)C1=COC(C)C2CN3CCc4c([nH]c5ccccc45)C3CC12 (stereo unspecified)	PP1 counter 20 | PP1 inh confirm inactive | PP5 counter 18
Oc1c(C(Nc2nc3ccccc3s2)c2ccco2)ccc2cccnc12 (stereo unspecified)	PP1 counter 29 | PP1 inh confirm 19 | PP5 counter inactive
COc1ccc(OC)c(NC(=O)NNS(=O)(=O)c2ccc(C)cc2C)c1	none
O=C(COc1ccccc1Cl)NCCCNC(=O)c1ccco1	none
O=C(Nc1cccc(S(=O)(=O)NC2=NCCC2)c1)c1cc(-c2ccco2)nc2ccccc12	PP1 counter 26 | PP1 inh confirm inactive | PP5 counter inactive
COc1ccc(/C=C/c2nnc(NC(=O)CSc3ccc(C)cc3)s2)cc1	none
Fc1ccc(Oc2nc(-c3ccccn3)nc3ccccc23)cc1	PP1 counter 17.7 | PP1 inh confirm 23.2 | PP5 counter inactive
